The supplement of paper PMC11417369
In all, about 25,000 sequences were measured (“ln(normalized median fluorescence intensity)”: median about 9.3, highest 2% from about 10 on). This excerpt belongs to a sample that is enriched for the highest values.

What follows are sequences tested on PF3D7_0420300 AP2 domain 1 (GST-tagged) (assay: gcPBM binding intensity (ln(normalized median fluorescence intensity)); higher = stronger DNA binding).
How it was run: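 GST-tagged P. falciparum DNA-binding domains, expressed in E. coli (about 25 μg on average), were applied for 1 h to an Agilent 4 × 180k array of primer-extended double-stranded 36-bp intergenic genomic probes plus negative controls. The binding buffer was 1× PBS with 1% milk, 0.2 mg/ml BSA, 0.5% salmon testes DNA and 0.03% Triton X-100. Bound protein was detected with Alexa488 anti-GST antibody and scanned at 488 nm. Binding intensity is the highest Masliner-normalised natural-log median intensity across replicate spots of either probe orientation.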

Row | Sequence | gcPBM binding intensity (ln)
1 | AAACCGTGGGAGCACACACACACACCCACCCATATA [CACACA_site332] | 10.2
2 | TGCTTATATCTTATAATATTTATACATCATAATAAG [CACACA_negctrl_site629] | 9.17
3 | AGAAAGAAAATATATACACACAAAAAAAAATATATA [CACACA_site1412] | 9.93
4 | TATAAATATAAATACACACACATATATATTATATAT [CACACA_site4496] | 9.85
5 | ACATCAAGCAGACACACACACACACCCACCCACCCA [CACACA_site8012] | 10.4
6 | AATAGAAAAAAAAAATGTACACATATAAAAGCATAT [XGTACX_site6306] | 9.77
7 | CAAAATAATATATATACACACACACCGATATATATA [CACACA_site8082] | 10.2
8 | TATACTCAGAAACACACACACACACCCAAAAAAAAA [CACACA_site4434] | 9.97
9 | CATACATACAAACACACACACATATATATACATACA [CACACA_site852] | 10.2
10 | ACATCGATTTATATTCTGCACTGAAGAAACTACAAC [GTGCAC_site9967] | 9.32
11 | TACATACACAAATACACACACAAATACATACACAAA [CACACA_site704] | 10.1
12 | CATTAAACCGTGGGAGCACACACACCCACCCACCCA [CACACA_site8000] | 9.87
13 | TATATATATAAATACACACACACACCGATATATATA [CACACA_site5408] | 10.1
14 | CCAAAATACATTAAACGTACATGTCCTAATAAGATA [XGTACX_site21] | 9.15
15 | CACATACACATACAAACACACATTATATATATATAT [CACACA_site8460] | 9.62
16 | TATAAATAAATTTATACACACACACCCATATATATA [CACACA_site8183] | 10
17 | AAAAAAAACAGACACACACACATACACATACATACA [CACACA_site2857] | 10.2
18 | AATGCTATCATTAATGCACACATTTAAACTTAATAT [CACACA_site5878] | 9.36
19 | TATACACCCTAAAATACACACACACCCACCCATATA [CACACA_site9380] | 10.3
20 | TATAATAAAATTTTTACACACTTTAAAAAAAAAAAA [CACACA_site524] | 9.06
21 | TACACCCACCAACACACACACACACTAATAAAAAAA [CACACA_site8060] | 10.1
22 | CATACATACATACATACACACATACAGATATATATA [CACACA_site4890] | 9.84
23 | AAAAAAAAAAAAAGTACACACATACCTATAAATATA [CACACA_site6937] | 9.8

Row | Sequence | gcPBM binding intensity (ln)
24 | TTAAACTTGAGACACACACACACACGGATATAAAAA [CACACA_site6495] | 10.2
25 | ATTTACATAATAAAATGTACATTTATAAATATTATA [XGTACX_site1901] | 9.13
26 | AAAAAAAAAAGACACACACACAAAATAAACAAACAA [CACACA_site7308] | 10.3
27 | AGCTAATATATCTTATATTCATATAAAAAAATATAT [CACACA_negctrl_site1786] | 8.94
28 | ATTATTACACAACGTTGTACATTTCAATATTTTTAT [XGTACX_site5096] | 9.52
29 | AAAAAGGGTATTATTACACACACGTAAATATTAATA [CACACA_site101] | 9.61
30 | TTATATTAATTTTGTTGTACTATTTGTGCATTAAAT [XGTACX_site4790] | 9.21
31 | AAAAAGAAAAAACTTACACACATATATACCCCCATG [CACACA_site4463] | 10.2
32 | ATAATCCTTAAACACACACACACACTAATAAATAAA [CACACA_site8052] | 10.2
33 | TAACACATAAATAAATATATACATATATATAAAATA [CACACA_negctrl_site375] | 9.36
34 | AAAAAAAACAGACACACACACAAATACATACACAAA [CACACA_site705] | 10
35 | CATATAAATATATATACACACACACCGTAATACATA [CACACA_site9158] | 10.2
36 | TAATTTTTATTCAAGAGTACACAAAAGATAACTAAA [XGTACX_site4060] | 9.14
37 | AAAAAAAAAAAAAACACACACACAATAGTATATAAA [CACACA_site957] | 9.94
38 | TATAAATATTTATACACACACATATATTTATATATC [CACACA_site6366] | 9.82
39 | AAAAAAAACAGACACACACACAAATATATAAAAATA [CACACA_site1172] | 10
40 | TAAATATCAAGACACACACACAAAAGTGAATAAATA [CACACA_site7723] | 9.9
41 | ATAAAAAAAGGACACACACACATATATATATATATA [CACACA_site5662] | 9.93
42 | AAAAACAAAAAAGAAGCACACATATATATATATATA [CACACA_site8779] | 9.6
43 | CTTACCAAAAAACACACACACACAAAATATATAAAT [CACACA_site1870] | 10.3
44 | AATACTCAAAAGAATCGTACAAACAACACTCCCACG [XGTACX_site7564] | 9.4
45 | ACGTTTGATACACATAAAGTTTTCCTTTGAATGTAC [CACACA_negctrl_site106] | 9.26
